Rows were chosen to be rich in hits. Some 0.95% of all compounds tested hit in one or more screens of this group.
LmPK inh – blocks Leishmania mexicana pyruvate kinase activity. Potency, µM (series often up to 57.5 µM), most hits filed as inhibitors. Q27686. purified LmPK, Kinase-Glo ATP luminescence, 1 h. actives 0.37% (n = 290,000). AID 1721
Target sequence (Q27686 whole entry, looked up): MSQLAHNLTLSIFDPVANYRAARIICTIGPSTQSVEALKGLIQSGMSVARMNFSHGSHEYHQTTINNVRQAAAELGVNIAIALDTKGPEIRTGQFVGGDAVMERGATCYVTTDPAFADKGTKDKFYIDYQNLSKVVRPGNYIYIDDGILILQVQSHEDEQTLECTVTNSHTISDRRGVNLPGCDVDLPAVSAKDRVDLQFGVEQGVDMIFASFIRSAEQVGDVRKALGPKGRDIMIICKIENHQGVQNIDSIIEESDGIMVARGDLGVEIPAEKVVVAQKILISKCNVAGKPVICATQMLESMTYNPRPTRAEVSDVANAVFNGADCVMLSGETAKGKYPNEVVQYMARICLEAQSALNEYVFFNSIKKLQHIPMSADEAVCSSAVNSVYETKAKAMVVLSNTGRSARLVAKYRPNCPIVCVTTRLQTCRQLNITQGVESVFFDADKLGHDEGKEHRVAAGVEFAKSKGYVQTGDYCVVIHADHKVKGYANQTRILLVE
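In 50 mM imidazole pH 7.2 with 7 mM MgCl2, LmPK (0.1 nM) turned over PEP (0.5 mM) and ADP (0.1 mM) for 1 h at room temperature. Luciferase read-out of ATP.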
Tb PYK inh – blocks Trypanosoma brucei pyruvate kinase. TbPYK enzyme, Kinase-Glo Plus ATP luminescence, 45 min. Potency, µM (top dose mostly 76.8 µM), usual class: inhibitors. Q57TT1. actives 0.12% (n = 410,000); note: nearly all actives have a fitted effect of over 50% in size
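Luminescence from Kinase-Glo Plus, added after a 45-minute room-temperature reaction, served as the end-point read-out. The enzyme and substrate were preincubated with compound before ADP (130 uM final) initiated turnover. Concentration-effect curves came from normalized qHTS data.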
Giardia FBPA inh – blocks Giardia fructose-bisphosphate aldolase activity; purified Giardia FBPA; actives 0.71% (n = 290,000); Potency, µM (highest dose often 59.6 µM), usual class: inhibitors; A8B2U2; note: nearly all actives have a fitted effect of over 55% in size
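40 nM FBPA preincubated 10 min at RT with compound (up to 57.5 uM final), then substrate plus GAPDH/TPI/NAD/arsenate coupling and diaphorase/resazurin added. Fluorescence read after 20 min at RT, 525/598 nm.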
RE007 growth inh – less growth of the S. pombe RE007 Vpr strain; S. pombe RE007 Vpr strain, BacTiter-Glo ATP luminescence, 24 h; Potency, µM (top dose mostly 92.2 µM), hits mostly inhibitors; actives 0.21% (n = 360,000); AID 651644; active = well fitted falling curve with a large enough effect; inconclusive = small, poorly fitted or top-dose-only effect; inactive = no such curve, though single readings can be large or run the other way; note: nearly all actives have a fitted effect of over 50% in size
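Fission yeast RE007 carrying one integrated HIV-1 vpr copy, seeded at OD 0.01 in PMG+AL medium with 23 nL pinned compound. Grown 24 h at 30 degrees; viability read by BacTiter-Glo luminescence after 5 min.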
A number is an active result; 0 = inactive; ? = inconclusive; - = no result shown; ! = a repeat was not active; [ ] = dose if it differs, or a comment. Unless noted, calls come from the whole dose curve; as a rule, active = well fitted curve in the direction sought with a large enough effect; inconclusive = small, poorly fitted or top-dose-only effect, or another doubt; inactive = no such curve, though single readings can be large; an effect the other way counts as inactive or inconclusive.

SMILES	LmPK inh	Tb PYK inh	Giardia FBPA inh	RE007 growth inh
CCN1C(=O)c2ccccc2Sc2ccc(NC(=O)Nc3cc(C)cc(C)c3)cc21	-	0	-	-
Nc1c2ccccc2nc2c(O)cccc12	-	-	0	-
CCN(CC)C(=O)c1ccc(NC(=O)Nc2ccccc2F)cc1	?	?	0	13µM
O=C(OCC1(COC(=O)c2cccnc2)CCCC(COC(=O)c2cccnc2)(COC(=O)c2cccnc2)C1O)c1cccnc1	-	0	-	-
CCOc1ccc(-n2c(=O)c3c(C)c(C)sc3n(CC(=O)NCCc3ccccc3)c2=O)cc1	-	0	-	-
O=C1C=C(N2CCOCC2)c2ccccc2C1=O	0	0	?	0
CN(C)c1ccc(/C=N/NC(=O)c2ccccn2)cc1	12.6µM	?	0	0
Clc1ccc(/C=C/c2nc3ccccc3[nH]2)c(Cl)c1	14µM	0	0	25µM
O=C(CSc1nc2cc([N+](=O)[O-])ccc2n1-c1ccccc1)NCc1ccc2c(c1)OCO2	0	0	7.9µM	0
Clc1cccc(N2CCN(c3nnnn3-c3ccccc3)CC2)c1	0	0	0	0
O=[N+]([O-])c1ccc(Oc2cccc3cccnc23)c([N+](=O)[O-])c1	0	0	20µM	-
COc1ccc([N+](=O)[O-])c(OC)c1C(=O)NC(=O)Nc1nc(C)cc(C)n1	0	0	0	0
CC(=O)c1cccc2c(O)c(C3=Nc4ccccc4C3=O)[nH]c12	25.1µM	?	?	?
S=c1[nH]nc(Cc2cccs2)n1-c1ccccc1	?	8.9µM	-	0
OC(CN1CCCCC1)c1cc(-c2ccccc2)on1 (stereo not given)	-	0	-	-
Cc1ccc(NCN2C(=O)C3C4C=CC(C4)C3C2=O)cc1 (stereo not given)	0	?	0	0
COC(=O)c1cc(C)nc(Sc2ccccc2N)n1	0	8.9µM	0	0
c1ccc(-c2cn3nc(-c4ccccc4)sc3n2)cc1	-	0	-	0
CCC(C)c1ccc(-n2c(=O)c3ccccc3n3c(=S)[nH]nc23)cc1 (stereo not given)	0	0	0	0
O=C(Nc1ccccc1)c1ccc2c(c1)OCCO2	14µM	0	0	0
CC1CCCCN1S(=O)(=O)c1ccc(C(=O)Nc2nnc(-c3ccccc3Cl)o2)cc1 (stereo not given)	0	0	?	0
CCOC(=O)N1CCN(CC(O)COc2ccccc2C(C)C)CC1 (stereo not given)	0	0	0	0
Cc1cc(C(=O)COC(=O)c2cccnc2Cl)c(C)n1CC1CCCO1 (stereo not given)	25.1µM	0	0	0
COc1ccc(OCc2nc3ccccc3[nH]2)cc1	18µM	0	0	0
Cc1cc(C)cc(-n2c(SCC(=O)NCc3ccc4c(c3)OCO4)nc3ccccc3c2=O)c1	0	0	0	0
SMILES	LmPK inh	Tb PYK inh	Giardia FBPA inh	RE007 growth inh
O=C(NC1CC(=O)N(c2cccc(F)c2)C1)c1ccc(S(=O)(=O)N2CCCCC2)cc1 (stereo not given)	-	0	-	-
Cn1nccc1C(=O)Nc1ccc2c(c1)OCCO2	16µM	0	0	0
O=C(COC(=O)c1cccs1)c1ccc2c(c1)OCCO2	13µM	?	0	?
CC(=O)Nc1ccc(SCC(CC(C)C)N2CCN(CCc3ccccc3)CCC2=O)cc1 (stereo not given)	-	-	0	-
Cc1cc(NC(=O)c2ccccc2F)n(-c2nc3ccccc3[nH]2)n1	0	0	0	0
O=C(O)c1ccccc1SC1CC(=O)N(c2ccc3c(c2)OCO3)C1=O (stereo not given)	0	0	0	22µM
CC(C)Nc1nc(C#N)nc(Nc2ccccc2)n1	-	-	0	-
c1ccc(CNc2ccc3ccccc3n2)nc1	17.8µM	0	0	0
O=C(/C=C/c1ccc(Cl)cc1Cl)c1nc2ccccc2[nH]1	0	0	0	7.9µM
COc1ccccc1C1C(C(=O)Nc2ccccc2)=C(C)Nc2nc(-c3ccccc3)nn21 (stereo not given)	-	0	-	-
C[c-]1[c-](C)[c-](C)[c-](C)[c-]1C.[Fe].c1cc2nccc(N3CCCC3)[c-]2c1 (stereo not given)	32µM!	0	?	0
Cc1nc2cnc(N3CCNCC3)nc2n(C2CC2)c1=O	-	0	0	-
Nc1cc(-c2ccncc2)c[nH]c1=O	0	?	1.8µM	0
Cc1nnc(C(C)C)n1C1C[C@H]2CC[C@@H](C1)N2CC[C@H](NC(=O)C1CCC(F)(F)CC1)c1ccccc1 (stereo not given in full)	-	0	-	-
Clc1ccc(/C=C/c2nc3ccccc3[nH]2)cc1	8.9µM	?	0	?
CNc1nc(C#N)nc(Nc2ccccc2)n1	-	-	0	-
CC1CC(C)CC(C)C(O)C(C#N)=CC=CCC(C2CCCC2C(=O)O)OC(=O)CC(O)C(C)C1 (stereo not given)	-	0	-	6.3µM
COc1cccc(-c2nnc3n2N=C(c2ccc(OC)cc2OC)CS3)c1	-	-	0	-
CN(C)c1ccc(/C=N/NC(=O)c2ccco2)cc1	16µM	0	0	0
CCOC(=O)Cc1csc(NC(=O)CCC(=O)O)n1	0	0	0	0
O=C(COc1ccc(Cl)cc1Cl)Nc1ccccn1	5µM	?	0	?
CCc1ccccc1NC(=O)Cn1c(=O)n(Cc2ccccc2)c(=O)c2c(C)c(C(=O)N(C)C)sc21	-	0	-	-
COc1cccc(/C=N/Nc2ncccc2[N+](=O)[O-])c1OC	14µM	?	0	?
O=[N+]([O-])c1ccc(N=Nc2c(Cl)cc(O)cc2Cl)cc1	22µM	0	0	-
CCCCCCCCOC(=O)C1=C(C)Nc2nnnn2C1c1cccs1 (stereo not given)	0	0	0	31.6µM
COc1ccccc1NS(=O)(=O)c1cc(NC(=O)c2sccc2C)ccc1N1CCOCC1	0	0	0	0
O=[N+]([O-])c1cccc(-c2ccc(/C=N/n3c(-c4ccccc4)n[nH]c3=S)o2)c1	0	0	0	0

Screening results as filed in PubChem.
